Measured values reported in PubChem BioAssay AID602253 (Broad Institute, 2012).
Results with a measured potency or affinity are listed apart. Activity calls are given as the source filed them.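 Rule for the calls: active = compounds lowering polarization whose fitted half-maximal concentration is at most twice their top tested dose; inconclusive = flat curve with 30 to 70 percent inhibition, or poor fit; inactive = the rest.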

These compounds were tested against Golgi-associated PDZ and coiled-coil motif-containing protein (Homo sapiens) (UniProt Q9HD26) (assay: disruption of CAL PDZ–reporter peptide interaction – biochemical, fluorescence polarization, Cer-tagged CAL PDZ, dry powder, dose response (AID 602253)). Settings: Purified CAL PDZ, TMR-peptide fluorescence polarization, 1 h; series mostly up to 35 µM; activity change, negative = inhibition: at the top concentration.

Row | Compound | activity change, negative = inhibition
1 | O=S(=O)(Nc1ccc(O)c2ccccc12)c1ccccc1 | -3.92% (inactive)
2 | O=C(O)CSc1cc(NS(=O)(=O)c2ccc(Cl)cc2)c2ccccc2c1O | -5.53% (inactive)
3 | O=C(O)CSc1cc(NS(=O)(=O)c2ccc(Br)cc2)c2ccccc2c1O | -4.08% (inactive)
4 | O=S(=O)(Nc1cc(Sc2ccccc2)c(O)c2ccccc12)c1ccc(Cl)cc1 | -3.34% (inactive)
5 | COc1ccc(S(=O)(=O)Nc2cc(SCC(=O)O)c(O)c3ccccc23)cc1 | -3.93% (inactive)
6 | CCOc1ccc(S(=O)(=O)Nc2cc(SCC(=O)O)c(O)c3ccccc23)cc1 | -2.74% (inactive)
